The source of these data is PubChem BioAssay (EPA / NIEHS).

Structures are written as SMILES. Inconclusive results are not listed. Calls of active or inactive are those of the source. Rule for the calls, unless noted: active = hit-call score of the fitted dose curve at least 0.9, where 1 is the maximum; inactive = score below 0.9.

Assay [1] in a line: APR_HepG2_CellCycleArrest_1hr: Apredica 1-hour HepG2 Assay for Cell Cycle Arrest (AID 2282666). The settings on record: high-content imaging, actives raise or lower the signal. Summed up: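 Cell cycle arrest scored from nuclear DNA content (Hoechst 33342) using high-content imaging of fixed HepG2 cells after 1 h treatment across 0.39–200 uM, in duplicate. Gain or loss fitted relative to 0.5% DMSO.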

A short description of assay [2]: ACEA_ER_80hr: ACEA Biosciences xCELLigence Real-Time Cell Analysis on Estrogen Receptor Agonism for Proliferation (AID 2282667; active = hit-call score of the fitted dose curve at least 0.9, where 1 is the maximum). As to conditions: T47D proliferation, impedance (xCELLigence), 80 h. The procedure, abridged: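 Estrogen-driven proliferation is captured as electrode impedance in T47D cells 80 h after compound addition. Test articles ran at 8 concentrations, 1:4 dilutions from 100 uM final, in two replicate plates.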

Assay [3] in a line: APR_HepG2_CellLoss_1hr: Apredica 1-hour HepG2 Assay for Cell Loss (AID 2282668).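 Note: curves fitted both ways against DMSO so gain or loss of cells counts.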 The settings on record: high-content imaging. Summed up: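 Cell number comes from high-content imaging of Hoechst-labelled nuclei in fixed HepG2 cells. Cells were exposed for 1 h to ten concentrations from 0.39 to 200 uM in 0.5% DMSO. Gain or loss was fitted against DMSO controls.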
Assay [4] is described as follows: APR_HepG2_MicrotubuleCSK_1hr: Apredica 1-hour HepG2 Assay for Microtubule CSK Stabilty (AID 2282669). As to conditions: HepG2 microtubule cytoskeleton imaging, actives raise or lower the signal. The procedure, abridged:
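Alpha-tubulin immunofluorescence, imaged by automated high-content microscopy with Hoechst nuclear segmentation, measured cytoskeletal change after 1 h dosing of HepG2 at 0.39–200 uM in 0.5% DMSO. Activity fitted in both directions relative to DMSO.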

Assay [5] in a line: APR_HepG2_NuclearSize_1hr: Apredica 1-hour HepG2 Assay for Nuclear Size (AID 2282670). As to conditions: high-content imaging, actives raise or lower the signal. The procedure, abridged: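 Nuclear size measured by high-content imaging of Hoechst 33342 nuclear stain after formaldehyde fixation; human HepG2 line exposed 1 hr to compounds at 0.39–200 uM in 0.5% DMSO, with bidirectional curve fitting relative to DMSO.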

Assay [6] in a line: APR_HepG2_P-H2AX_1hr: Apredica 1-hour HepG2 Assay for H2AX Phosphorylation (AID 2282673). The settings on record: high-content imaging, actives raise or lower the signal. Summed up: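 Phospho-H2A.x immunofluorescence (1:200, FITC secondary) plus Hoechst nuclear stain, quantified by high-content imaging in HepG2 after 1 hr compound exposure. Ten concentrations, 0.39 to 200 uM, in duplicate with 0.5% DMSO; fit both directions against DMSO.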

Assay [7] is described as follows: APR_HepG2_MitoMembPot_1hr: Apredica 1-hour HepG2 Assay for Mitochondrial Membrane Potential (AID 2282675). The settings on record: imaging, actives raise or lower the signal. The procedure, abridged: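 Mitochondrial membrane potential read as MitoTracker Red CMXRos intensity by automated imaging of fixed HepG2 cells. Dye at 250 nM for 30 min pre-fixation; compounds 0.39 to 200 uM for 1 hour, duplicate wells, 0.5% DMSO.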

A short description of assay [8]: APR_HepG2_CellCycleArrest_24hr: Apredica 24-hour HepG2 Assay for Cell Cycle Arrest (AID 2282905).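 Note: cell cycle arrest scored as ratio of 2N to 4N nuclear DNA content.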 The settings on record: imaging, actives raise or lower the signal. Summed up:
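After 24 h exposure at 0.39–200 uM in 0.5% DMSO, fixed cells received Hoechst 33342 staining. Imaging quantified per-nucleus DNA content; gain or loss fitted against DMSO controls.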

A short description of assay [9]: APR_HepG2_StressKinase_1hr: Apredica 1-hour HepG2 Assay for Stress Kinase (AID 2282906). The settings on record: HepG2 stress kinase (phospho-c-Jun) imaging, actives raise or lower the signal. Summed up: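 High-content imaging of phospho-c-Jun immunostaining (with Hoechst nuclear identification) after a 1 h exposure of HepG2 cells to 10 concentrations from 0.39 to 200 uM, final DMSO 0.5%. Fitted bidirectionally against DMSO.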

Assay [10] is described as follows: APR_HepG2_CellLoss_24hr: Apredica 24-hour HepG2 Assay for Cell Loss (AID 2282908).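 For AC50: fit in both directions so a hit may be cell loss or gain.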 The settings on record: high-content imaging. Summed up:
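Nuclei stained with Hoechst 33342 after formaldehyde fixation (3.7%) were imaged at 20x to count cells. Exposure lasted 24 hr, at ten concentrations from 0.39 to 200 uM in duplicate, with 0.5% v/v DMSO. Fit bidirectional, relative to DMSO.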

Assay [11] can be described thus: APR_HepG2_MitoticArrest_24hr: Apredica 24-hour HepG2 Assay for Mitotic Arrest (AID 2282910). As to conditions: high-content imaging, actives raise or lower the signal. Summed up: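 High-content imaging of fixed HepG2 cells labeled with Hoechst 33342 and anti-phospho-histone H3, after 24 h treatment. Ten concentrations 0.39 to 200 uM in duplicate, final DMSO 0.5%; changes fitted both directions relative to DMSO.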

Assay [12] in a line: APR_HepG2_MitoMembPot_24hr: Apredica 24-hour HepG2 Assay for Mitochondrial Membrane Potential (AID 2282911). As to conditions: imaging, actives raise or lower the signal. Summed up:
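Mitochondrial dye uptake (MitoTracker Red CMXRos, 250 nM, 30 min pre-fixation) in HepG2 after 24 hr compound exposure, 0.39–200 uM; ArrayScan images at 20x, activity fitted in both directions relative to DMSO.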

Assay [13] is described as follows: APR_HepG2_MitoMass_24hr: Apredica 24-hour HepG2 Assay for Mitochondrial Mass (AID 2282912). As to conditions: high-content imaging, actives raise or lower the signal. The procedure, abridged: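 Endpoint is MitoTracker Red CMXRos (250 nM, 30 min, pre-fixation) intensity from 20x high-content imaging, nuclei located by Hoechst. Human HepG2 cells received ten concentrations from 0.39 to 200 uM in 0.5% DMSO for 24 hr, duplicate wells. Bidirectional fit relative to DMSO.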

The nature of assay [14]: APR_HepG2_p53Act_24hr: Apredica 24-hour HepG2 Assay for p53 Activation (AID 2282913).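 Note: p53 protein immunofluorescence averaged per cell in HepG2 with Hoechst nuclei.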 The settings on record: high-content imaging, actives raise or lower the signal. The procedure, abridged:
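Following 24 hr dosing of HepG2 at 0.39–200 uM, the cells undergo formaldehyde fixation, Triton permeabilization and multiplexed antibody labeling that includes p53 (Cy5). Signal from the imaging is referenced to DMSO solvent controls.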

A short description of assay [15]: APR_HepG2_CellCycleArrest_72hr: Apredica 72-hour HepG2 Assay for Cell Cycle Arrest (AID 2282914). The settings on record: high-content imaging, actives raise or lower the signal. Summed up: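 Using multiplexed high-content imaging, HepG2 nuclei stained with Hoechst 33342 (2 ug/mL) were analysed for DNA content after fixation and permeabilization. Treatment lasted 72 hr across 0.39–200 uM in duplicate with final DMSO 0.5% v/v; DMSO served as negative control.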

A short description of assay [16]: APR_HepG2_MitoMass_1hr: Apredica 1-hour HepG2 Assay for Mitochondrial Mass (AID 2282674). The settings on record: high-content imaging, actives raise or lower the signal. Summed up:
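Mitochondrial mass is taken from MitoTracker Red CMXRos (250 nM, 30 min, pre-fixation) fluorescence imaged at 20x in HepG2 cells. Exposure lasted 1 hr across ten concentrations, 0.39 to 200 uM, 0.5% DMSO; DMSO baseline, bidirectional fitting.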

Assay [17] in a line: APR_HepG2_NuclearSize_24hr: Apredica 24-hour HepG2 Assay for Nuclear Size (AID 2282907). The settings on record: high-content imaging, actives raise or lower the signal. Summed up:
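Nuclear size from Hoechst 33342-stained, formaldehyde-fixed HepG2 nuclei imaged by high-content microscopy, after 24 h dosing at ten concentrations from 0.39 to 200 uM in 0.5% DMSO; gain or loss relative to DMSO baseline.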

For the compound `CCNc1nc(Cl)nc(NC(C)C)n1`, the compound was called inactive in [1], in [2], in assay [3], in assay [4], in [5] and in assay [6]. Also, the outcome in assay [7], in [8], in assay [9], in [10], in assay [11] and in [12] was inactive. Further, the result in assay [13], in assay [14] and in [15] was inactive.
Consider `CCCCC(CC)COC(=O)c1ccccc1C(=O)OCC(CC)CCCC` (configuration not stated), for which the compound was classed as inactive in assay [1], in [2], in assay [3], in assay [4], in [6] and in assay [16]. Besides, the result in assay [7], in assay [8], in assay [10], in assay [11], in assay [12] and in assay [13] was inactive. Besides, the compound was classed as inactive in assay [14] and in [15].
As to `COC(=O)C=C(C)OP(=O)(OC)OC`, the outcome in assay [1], in assay [2], in assay [3], in assay [4], in assay [6] and in assay [7] was inactive. In addition, the compound was classed as inactive in [8], in [10], in assay [11], in assay [12], in [13] and in [14]. In assay [15], the outcome was inactive.
The term AC50 denotes the concentration giving half of the maximal activity seen. For the compound `C=CCC1=C(C)[C@@H](OC(=O)[C@@H]2[C@@H](C=C(C)C)C2(C)C)CC1=O`, the compound was called inactive in assay [1], in assay [2], in [3], in [4], in assay [6] and in assay [8]. The outcome in assay [11], in assay [12], in [13], in assay [14] and in assay [15] was inactive. Moreover, the values for the half-maximal activity concentration (AC50) in assay [7] and in assay [10] were 109 µM (active) and 99.2 µM (active), respectively.
Take `CCCC1COC(Cn2cncn2)(c2ccc(Cl)cc2Cl)O1` (configuration not stated): the call in [1], in assay [2], in assay [3], in assay [4], in assay [6] and in assay [16] was inactive. The result in assay [7], in assay [8], in [17], in assay [10], in [11] and in [13] was inactive. In assay [14], the result was inactive. Besides, the values for the AC50 in assay [12] and in [15] were 12.8 µM (active) and 100 µM (active), respectively.
With `C=CC1(C)OC(=O)N(c2cc(Cl)cc(Cl)c2)C1=O` (configuration not stated), the compound was called inactive in assay [1], in assay [2], in assay [3], in assay [4], in [6] and in assay [7]. In addition, the compound was classed as inactive in assay [8], in assay [17], in assay [10], in [11], in assay [12] and in [13]. Besides, the compound was classed as inactive in [14] and in assay [15].
Regarding `OC(c1ccc(Cl)cc1)(c1cncnc1)c1ccccc1Cl` (configuration not stated), the compound was called inactive in assay [1], in assay [2], in assay [3], in assay [4], in [6] and in assay [7]. Further, the result in assay [8], in assay [13], in [14] and in [15] was inactive. The AC50 in assay [10] was 108 µM (active); in assay [11], 91.1 µM (active); in [12], 31.5 µM (active).
